Consider 28 compounds from PubChem BioAssay AID1851 (National Center for Advancing Translational Sciences (NCATS), 2009).

SMILES strings stand for the structures. Hit rate of the full screen: of about 16,000 compounds, about 5,800 (36%) were called active. About 23% were inconclusive and are not listed. The list shows a part of the results. A number with no mark means an inactive call. Calls follow the shape of the dose curve; as a rule, active = well fitted curve in the direction sought with a large enough effect; inconclusive = small, poorly fitted or top-dose-only effect, or effect the other way; inactive = no such curve, though single readings can be large or run the other way.
% is scaled to controls: 0 for no effect and ±100 for the full control effect.

Cytochrome P450 2C19 (Homo sapiens), sequence (P33261 whole entry, looked up): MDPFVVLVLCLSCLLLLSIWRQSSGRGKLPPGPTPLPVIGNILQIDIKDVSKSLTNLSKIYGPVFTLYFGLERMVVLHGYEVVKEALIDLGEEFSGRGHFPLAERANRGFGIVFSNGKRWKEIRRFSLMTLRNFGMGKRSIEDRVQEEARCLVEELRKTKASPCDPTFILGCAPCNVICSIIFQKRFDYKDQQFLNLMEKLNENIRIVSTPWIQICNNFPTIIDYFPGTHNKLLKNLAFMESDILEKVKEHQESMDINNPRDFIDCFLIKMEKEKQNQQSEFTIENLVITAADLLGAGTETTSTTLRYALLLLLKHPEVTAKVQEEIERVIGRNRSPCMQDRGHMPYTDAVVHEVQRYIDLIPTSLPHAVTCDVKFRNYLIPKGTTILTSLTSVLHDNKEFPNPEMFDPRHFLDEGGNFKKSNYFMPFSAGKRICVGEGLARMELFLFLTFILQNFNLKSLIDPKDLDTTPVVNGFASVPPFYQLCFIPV

The experiment addresses Cytochrome P450 2C19 (Homo sapiens) (UniProt P33261). As to the kind of experiment: Cytochrome panel assay with activity outcomes. The conditions noted are these: recombinant CYP, pro-luciferin dealkylation, luminescence, p450-cyp2c19; series mostly up to 57.1 µM; activity, negative = inhibition: at the top concentration.
As for `O=C1C(C2=NC(C(=O)O)C3C(=O)N(c4ccc(Cl)cc4)C(=O)C23)=C(O)c2ccccc21` (stereo not drawn), the “activity, negative = inhibition” value was 19.4%.
As for `Cc1cccc(CNc2nc(-c3ccc4c(c3)OCO4)nc3ccccc23)c1`, the AC50 – broadly, the concentration at which the activity in the assay is half-maximal – is 3.16 µM (active).
On the same count and under the same terms, for `Cc1ccccc1CS(=O)(=O)Cc1ccc(C(=O)NCc2cccnc2)o1` the value was 3.55 µM (active); for `COc1ccc(CNc2ccnc(-c3cccnc3)n2)c(OC)c1`, 2 µM (active).
For `Cc1cc(NC(=O)CCCC(=O)OCC(F)(F)C(F)F)cc(C)c1C(=O)O`, the “activity, negative = inhibition” value was -60.4%.
Take `CCOc1ccc(OCC)c(-c2c(=O)n(OCc3ccc(C(C)(C)C)cc3)c3ccccc3[n+]2[O-])c1`: the AC50 is 1.58 µM (active).
Still for that read-out and setting: the same measure for `COc1cccc([C@@H]2Oc3ccc(OC)cc3/C(=N/OC[C@@H](C)[C@H](OCc3ccccc3)C(C)C)[C@@H]2O)c1`: 2 µM (active).
On to `COC(=O)[C@@H]1C[C@H]1[C@@H](NC(=O)c1cnccn1)c1ccccc1`, for which the “activity, negative = inhibition” value was -35%.
Consider `C[C@@H](C(=O)O)c1ccc(C(=O)c2ccccc2)s1`, for which the AC50 is 3.98 µM (active).
With `COC(=O)[C@H]1C[C@@H]1[C@H](NC(=O)c1cnccn1)c1ccccc1`, the “activity, negative = inhibition” value was -34.9%.
Turning to `Cc1ccc(NC(=O)N/C=C/c2ccco2)cc1C`, the AC50 was 3.16 µM (active).
As for `C[C@@]1(C(=O)O)NCCc2cc(O)c(O)cc21`, the “activity, negative = inhibition” value is -18.6%.
As to `Fc1ccc(Nc2ncncc2-c2ccccc2C(F)(F)F)cc1`, the AC50 was 7.94 µM (active).
On to `O=c1c(-c2cccc(F)c2)nc2cncnc2n1-c1ccccc1`, for which the concentration at half-maximal activity (AC50) is 15.8 µM (active).
Same read-out and setting: for `CCOc1cc(S(=O)(=O)N(Cc2ccccc2)Cc2ccccc2)c(OCC)cc1-n1cnnn1` the value was 11.2 µM (active); for `O=C(Cc1ccccc1I)Nc1ccccc1`, 6.31 µM (active).
`CS(=O)(=O)N1CCC2(CC1)CN(c1ncccn1)C2`: the “activity, negative = inhibition” value is 13.9%.
On the same count and under the same terms, the same measure for `O=S(=O)(c1ccccc1)N1CCC2(CC1)CN(c1ncccn1)C2`: 15.6%.
In the case of `Cc1ccc(OCC(O)CNC(=O)c2ccccc2C(=O)O)cc1` (stereo not drawn), the AC50 is 20 µM (active).
`O=C(O)[C@@H]1[C@@H](C(=O)O)[C@]23C[C@@]2(C(=O)O)[C@]2(C(=O)O)CCC3=C3CCCC312`: the activity, negative = inhibition was 37.4% [at 11.4 µM].
In the case of `Cl/C(=C\n1cncn1)c1ccc(Cl)cc1Cl`, the “activity, negative = inhibition” value was -25%.
Still for that read-out and setting: the same measure for `CCOC(=O)N/N=C1/C[C@@H](O)[C@@H](O)[C@@H]2[C@@H]3C(=O)N(Cc4ccc5c(c4)OCO5)C(=O)[C@H]3CC[C@@H]12`: 4.88% [at 11.4 µM].
With `CCOc1ccc(C(=O)Nc2cccc(-c3cc4ccccc4oc3=O)c2)cc1[N+](=O)[O-]`, the AC50 was 1.78 µM (active).
Regarding `CC(C)CC(=O)Nc1ccccc1-c1nnn(CC(=O)N2CCc3ccccc3C2)n1`, the concentration at half-maximal activity (AC50) is 14.1 µM (active).
On the same count and under the same terms, for `N=c1sccn1CC(=O)Nc1cccc(Oc2ccccc2)c1` the value was 15.8 µM (active); for `S=c1nc(-c2ccccc2)oc2c1CCCC2`, 15.8 µM (active); for `COc1ccccc1C1=NOC(COC(=O)c2ccc3ccccc3n2)C1` (stereo not drawn), 15.8 µM (active).
Consider `CCS(=O)(=O)N(C)[C@@H]1c2cc(C#N)ccc2OC(C)(C)[C@H]1O`, for which the AC50 result was “inactive”.
